Records with an inconclusive call do not appear. Activity calls are given as the source filed them. How the source made its calls, unless noted: active means hit-call score of the fitted dose curve at least 0.9, where 1 is the maximum; inconclusive means response in the unintended direction; inactive means score below 0.9.
Legend:
[1] = ATG_TCF_b_cat_CIS: Attagene CIS-FACTORIAL HepG2 Assay for human T-Cell-Factor with beta-catenin (TCF/b-cat) (AID 2282965; active means hit-call score of the fitted dose curve at least 0.9, where 1 is the maximum; inactive means score below 0.9); conditions: HepG2 TCF/beta-catenin cis-reporter transcription, actives raise or lower the signal
How it was run: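 Endogenous TCF/LEF activity read as reporter transcript level via RT-PCR and capillary electrophoresis fluorescence in transfected HepG2, 24 h exposure; gain or loss of signal fitted against DMSO controls.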

[2] = ATG_TAL_CIS: Attagene CIS-FACTORIAL HepG2 Assay for human TAL Basal Promoter (AID 2282966; active means hit-call score of the fitted dose curve at least 0.9, where 1 is the maximum; inactive means score below 0.9;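 further: background control endpoint measuring basal TAL promoter reporter mRNA not a specific factor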); conditions: HepG2 Attagene cis-factorial TAL promoter reporter; actives raise or lower the signal
How it was run: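 Readout: reporter mRNA, fluorescence by CE. System: HepG2, transient multi-reporter transfection, endogenous TF activity. Exposure: 24 h. Analysis: bidirectional, DMSO-normalized; background control.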

[3] = ATG_TGFb_CIS: Attagene CIS-FACTORIAL HepG2 Assay for human Transforming Growth Factor (TGF) (AID 2282967; active means hit-call score of the fitted dose curve at least 0.9, where 1 is the maximum; inactive means score below 0.9); conditions: HepG2 Attagene CIS TGFb reporter, mRNA transcription; actives raise or lower the signal
How it was run: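 HepG2 cells transiently transfected with cis-promoter-driven multiplexed reporter units; 24 h compound exposure. Reporter mRNA measured by RT-PCR, 6-FAM labeling, HpaI digestion and capillary electrophoresis; bidirectional fit versus DMSO baseline.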

[4] = ATG_VDRE_CIS: Attagene CIS-FACTORIAL HepG2 Assay for human Vitamin D Receptor Element (VDRE) (AID 2282968; active means hit-call score of the fitted dose curve at least 0.9, where 1 is the maximum; inactive means score below 0.9); conditions: HepG2 VDRE cis-reporter transcription, actives raise or lower the signal
How it was run: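 Reporter mRNA induction, quantified by capillary electrophoresis of fluorescently labelled RT-PCR products, was read 24 h after dosing HepG2 cells carrying transiently transfected cis-regulated reporter units; gain or loss relative to DMSO.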

[5] = molecular target: Nuclear receptor subfamily 1 group I member 3 (Homo sapiens) (UniProt Q14994); assay: ATG_CAR_TRANS: Attagene TRANS-FACTORIAL HepG2 Assay for human Constitutive Androstane Receptor (CAR) (AID 2282969); conditions: HepG2 Attagene TRANS-FACTORIAL CAR reporter;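 further: activators raise reporter mRNA above DMSO so AC50 marks induction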
Chain of Nuclear receptor subfamily 1 group I member 3 (Homo sapiens) (Q14994 whole entry, looked up, the tested form may be a part): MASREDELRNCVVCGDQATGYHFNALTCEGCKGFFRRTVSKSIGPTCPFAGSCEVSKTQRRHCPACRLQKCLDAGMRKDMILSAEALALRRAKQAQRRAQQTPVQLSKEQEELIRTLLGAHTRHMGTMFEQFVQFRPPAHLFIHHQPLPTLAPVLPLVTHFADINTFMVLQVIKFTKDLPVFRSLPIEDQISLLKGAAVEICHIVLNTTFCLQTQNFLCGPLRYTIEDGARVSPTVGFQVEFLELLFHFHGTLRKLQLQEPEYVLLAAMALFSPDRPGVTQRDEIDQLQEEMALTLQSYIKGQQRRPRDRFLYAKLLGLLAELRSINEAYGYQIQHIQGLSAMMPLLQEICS
How it was run: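 Readout is reporter mRNA induction, quantified by fluorescent primer extension and capillary electrophoresis after RT-PCR. Cells were HepG2 transiently carrying chimeric NR-Gal4 constructs with GAL4-UAS reporters, treated for 24 h; activity scored upward from DMSO.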

[6] = molecular target: Estrogen receptor (Homo sapiens) (UniProt P03372); assay: ATG_ERa_TRANS: Attagene TRANS-FACTORIAL HepG2 Assay for human Estrogen Receptor alpha (ERa) (AID 2282970); conditions: HepG2 Attagene TRANS ERa GAL4 reporter, mRNA
Chain of Estrogen receptor (Homo sapiens) (P03372 whole entry, looked up, the tested form may be a part): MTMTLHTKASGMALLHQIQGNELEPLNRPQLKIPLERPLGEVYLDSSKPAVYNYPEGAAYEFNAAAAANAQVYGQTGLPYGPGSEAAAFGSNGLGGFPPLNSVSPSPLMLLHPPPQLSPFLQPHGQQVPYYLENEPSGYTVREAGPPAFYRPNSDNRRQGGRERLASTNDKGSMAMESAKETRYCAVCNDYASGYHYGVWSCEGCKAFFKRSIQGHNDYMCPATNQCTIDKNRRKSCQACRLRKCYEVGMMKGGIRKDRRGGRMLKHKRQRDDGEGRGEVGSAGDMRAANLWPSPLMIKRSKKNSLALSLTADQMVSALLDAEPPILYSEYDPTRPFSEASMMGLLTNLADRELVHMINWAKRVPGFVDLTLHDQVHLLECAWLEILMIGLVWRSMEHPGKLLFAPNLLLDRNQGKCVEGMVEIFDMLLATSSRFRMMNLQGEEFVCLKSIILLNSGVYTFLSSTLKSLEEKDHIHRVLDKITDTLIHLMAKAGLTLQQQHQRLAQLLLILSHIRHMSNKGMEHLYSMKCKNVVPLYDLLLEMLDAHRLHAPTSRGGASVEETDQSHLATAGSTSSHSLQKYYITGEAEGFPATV
How it was run: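 Transactivation via ERa-Gal4 chimera in HepG2; 24 hour incubation; reporter mRNA detected by fluorescence RT-PCR and capillary electrophoresis.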

[7] = molecular target: Steroid hormone receptor ERR1 (Homo sapiens) (UniProt P11474); assay: ATG_ERRa_TRANS: Attagene TRANS-FACTORIAL HepG2 Assay for human Estrogen-Related Receptor alpha (ERRa) (AID 2282971); conditions: HepG2 Attagene TRANS reporter, ERRa transactivation
Chain of Steroid hormone receptor ERR1 (Homo sapiens) (P11474 whole entry, looked up, the tested form may be a part): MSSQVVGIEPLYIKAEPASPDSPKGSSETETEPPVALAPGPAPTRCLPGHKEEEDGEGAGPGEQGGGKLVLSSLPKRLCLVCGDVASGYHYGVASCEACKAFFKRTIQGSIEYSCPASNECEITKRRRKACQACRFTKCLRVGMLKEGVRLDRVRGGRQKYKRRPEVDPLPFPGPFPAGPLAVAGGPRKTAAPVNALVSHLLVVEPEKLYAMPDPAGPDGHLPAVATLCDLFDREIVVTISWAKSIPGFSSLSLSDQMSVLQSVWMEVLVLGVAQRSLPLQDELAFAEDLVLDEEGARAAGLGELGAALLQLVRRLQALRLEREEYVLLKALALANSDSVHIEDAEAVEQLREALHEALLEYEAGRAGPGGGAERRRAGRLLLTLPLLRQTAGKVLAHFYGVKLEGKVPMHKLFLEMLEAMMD
How it was run: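 HepG2 cells were transiently transfected with multiple GAL4-UAS reporter units, then dosed with compound for 24 h. Total RNA was reverse-transcribed, reporter cDNA PCR-amplified and fluorescently labelled, and fragments resolved by capillary electrophoresis; induction was compared with DMSO.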

[8] = molecular target: X-box-binding protein 1 (Homo sapiens) (UniProt P17861); assay: ATG_Xbp1_CIS: Attagene CIS-FACTORIAL HepG2 Assay for human X-box Binding Protein 1 (XBP1) (AID 2282972; active means hit-call score of the fitted dose curve at least 0.9, where 1 is the maximum; inactive means score below 0.9); conditions: HepG2 XBP1 cis-element reporter, Attagene multiplex; actives raise or lower the signal
Chain of X-box-binding protein 1 (Homo sapiens) (P17861 whole entry, looked up, the tested form may be a part): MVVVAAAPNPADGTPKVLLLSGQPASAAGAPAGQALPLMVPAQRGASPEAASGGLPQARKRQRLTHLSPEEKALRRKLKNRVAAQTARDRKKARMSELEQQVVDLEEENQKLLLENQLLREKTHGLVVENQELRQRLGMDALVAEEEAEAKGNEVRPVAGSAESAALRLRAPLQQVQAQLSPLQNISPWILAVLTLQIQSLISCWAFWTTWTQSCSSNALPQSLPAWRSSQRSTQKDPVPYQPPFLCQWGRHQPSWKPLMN
How it was run: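 Fluorescence-labelled cDNA fragments from reporter transcripts, separated by capillary electrophoresis, give the signal. Source: HepG2 cells transfected with promoter-driven reporter units, harvested 24 h post-dose. DMSO served as reference for bidirectional curve fitting.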

[9] = ATG_Hpa5_TRANS: Attagene TRANS-FACTORIAL HepG2 Assay for human GAL4-Hpa5 Hepatocyte Transcription Factor Basal Promoter (AID 2282975); conditions: HepG2 Attagene GAL4-Hpa5 transcription reporter;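 further: hits are increases in reporter mRNA over DMSO baseline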
How it was run: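 Basal-promoter GAL4 background control within the HepG2 trans-factorial panel of transiently transfected reporter units. Reporter mRNA is measured 24 h after dosing by RT-PCR and capillary electrophoresis, fitted for gain of signal versus DMSO.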

[10] = molecular target: Estrogen-related receptor gamma (Homo sapiens) (UniProt P62508); assay: ATG_ERRg_TRANS: Attagene TRANS-FACTORIAL HepG2 Assay for human Estrogen-Related Receptor gamma (ERRg) (AID 2282977); conditions: HepG2 Attagene TRANS reporter, ERRg transactivation;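 further: hits increase reporter signal over DMSO so potencies reflect activators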
Chain of Estrogen-related receptor gamma (Homo sapiens) (P62508 whole entry, looked up, the tested form may be a part): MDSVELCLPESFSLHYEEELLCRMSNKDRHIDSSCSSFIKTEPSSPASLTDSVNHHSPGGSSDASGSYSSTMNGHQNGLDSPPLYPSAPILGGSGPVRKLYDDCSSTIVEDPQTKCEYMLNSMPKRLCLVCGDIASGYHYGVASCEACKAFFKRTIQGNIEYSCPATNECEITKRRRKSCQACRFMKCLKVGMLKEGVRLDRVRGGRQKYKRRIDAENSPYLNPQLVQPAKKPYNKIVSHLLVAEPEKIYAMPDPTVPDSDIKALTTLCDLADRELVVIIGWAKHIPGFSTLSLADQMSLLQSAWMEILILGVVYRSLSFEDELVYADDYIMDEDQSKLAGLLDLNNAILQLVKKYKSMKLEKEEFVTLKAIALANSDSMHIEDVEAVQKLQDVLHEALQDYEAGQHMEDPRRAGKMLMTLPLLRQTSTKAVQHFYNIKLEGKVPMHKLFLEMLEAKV
How it was run: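 HepG2 cells transiently transfected with multiplexed GAL4-UAS reporter units driven by chimeric NR-Gal4 proteins; 24 h exposure. Reporter mRNA quantified by RT-PCR, fluorescent labelling, HpaI digestion and capillary electrophoresis; gain of signal vs DMSO.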

[11] = molecular target: Glucocorticoid receptor (Homo sapiens) (UniProt P04150); assay: ATG_GR_TRANS: Attagene TRANS-FACTORIAL HepG2 Assay for human Glucocorticoid Receptor (GR) (AID 2282978); conditions: HepG2 Attagene TRANS GR reporter, mRNA transcription;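 further: activators score as hits since higher reporter transcript over DMSO is fitted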
Chain of Glucocorticoid receptor (Homo sapiens) (P04150 whole entry, looked up, the tested form may be a part): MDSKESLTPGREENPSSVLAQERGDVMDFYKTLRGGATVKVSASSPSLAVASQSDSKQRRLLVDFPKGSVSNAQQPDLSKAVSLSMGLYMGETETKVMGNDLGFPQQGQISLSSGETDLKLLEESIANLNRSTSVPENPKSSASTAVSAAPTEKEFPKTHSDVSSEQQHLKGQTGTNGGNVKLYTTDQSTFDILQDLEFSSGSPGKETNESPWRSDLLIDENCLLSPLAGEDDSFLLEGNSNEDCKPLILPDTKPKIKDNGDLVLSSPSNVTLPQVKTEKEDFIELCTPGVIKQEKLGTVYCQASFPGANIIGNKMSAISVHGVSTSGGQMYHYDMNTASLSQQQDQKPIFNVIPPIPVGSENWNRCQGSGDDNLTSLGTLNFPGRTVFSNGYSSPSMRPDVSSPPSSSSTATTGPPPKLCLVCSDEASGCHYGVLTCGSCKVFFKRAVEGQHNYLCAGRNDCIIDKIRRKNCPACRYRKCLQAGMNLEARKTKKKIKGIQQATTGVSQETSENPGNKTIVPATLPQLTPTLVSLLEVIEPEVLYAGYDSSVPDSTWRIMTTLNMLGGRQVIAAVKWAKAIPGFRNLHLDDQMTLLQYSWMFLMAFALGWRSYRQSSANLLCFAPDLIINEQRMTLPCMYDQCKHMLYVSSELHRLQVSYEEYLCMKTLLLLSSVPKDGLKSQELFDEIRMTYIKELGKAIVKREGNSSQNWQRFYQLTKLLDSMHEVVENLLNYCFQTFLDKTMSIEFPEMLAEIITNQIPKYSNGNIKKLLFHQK
How it was run: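 Exogenous NR-GAL4 fusion activity was assessed through induced GAL4-UAS reporter transcripts in transfected human HepG2 cells, quantified after 24 h by RT-PCR and fluorescent capillary electrophoresis with DMSO as baseline.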

[12] = molecular target: Oxysterols receptor LXR-alpha (Homo sapiens) (UniProt Q13133); assay: ATG_LXRa_TRANS: Attagene TRANS-FACTORIAL HepG2 Assay for human Liver X Receptor alpha (LXRa) (AID 2282980); conditions: HepG2 Attagene TRANS reporter, LXRa transactivation
Chain of Oxysterols receptor LXR-alpha (Homo sapiens) (Q13133 whole entry, looked up): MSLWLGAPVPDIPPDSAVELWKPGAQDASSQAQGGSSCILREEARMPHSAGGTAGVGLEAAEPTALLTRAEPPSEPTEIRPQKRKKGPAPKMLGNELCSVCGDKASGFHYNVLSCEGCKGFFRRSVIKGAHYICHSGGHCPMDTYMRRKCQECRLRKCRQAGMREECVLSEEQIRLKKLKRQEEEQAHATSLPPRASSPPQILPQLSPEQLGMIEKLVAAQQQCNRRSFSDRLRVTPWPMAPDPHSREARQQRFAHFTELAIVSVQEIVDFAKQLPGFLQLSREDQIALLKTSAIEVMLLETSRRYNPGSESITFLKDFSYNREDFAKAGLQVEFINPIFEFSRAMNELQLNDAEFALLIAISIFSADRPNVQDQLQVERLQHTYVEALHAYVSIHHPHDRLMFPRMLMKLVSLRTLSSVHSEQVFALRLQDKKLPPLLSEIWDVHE
How it was run: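 Transient HepG2 transfectants, 24 h dosing, RT-PCR/CE mRNA reporter quantitation; gain-of-signal vs DMSO.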

[13] = molecular target: Oxysterols receptor LXR-beta (Homo sapiens) (UniProt P55055); assay: ATG_LXRb_TRANS: Attagene TRANS-FACTORIAL HepG2 Assay for human Liver X Receptor beta (LXRb) (AID 2282981); conditions: HepG2 Attagene TRANS GAL4-LXRb reporter, mRNA
Chain of Oxysterols receptor LXR-beta (Homo sapiens) (P55055 whole entry, looked up, the tested form may be a part): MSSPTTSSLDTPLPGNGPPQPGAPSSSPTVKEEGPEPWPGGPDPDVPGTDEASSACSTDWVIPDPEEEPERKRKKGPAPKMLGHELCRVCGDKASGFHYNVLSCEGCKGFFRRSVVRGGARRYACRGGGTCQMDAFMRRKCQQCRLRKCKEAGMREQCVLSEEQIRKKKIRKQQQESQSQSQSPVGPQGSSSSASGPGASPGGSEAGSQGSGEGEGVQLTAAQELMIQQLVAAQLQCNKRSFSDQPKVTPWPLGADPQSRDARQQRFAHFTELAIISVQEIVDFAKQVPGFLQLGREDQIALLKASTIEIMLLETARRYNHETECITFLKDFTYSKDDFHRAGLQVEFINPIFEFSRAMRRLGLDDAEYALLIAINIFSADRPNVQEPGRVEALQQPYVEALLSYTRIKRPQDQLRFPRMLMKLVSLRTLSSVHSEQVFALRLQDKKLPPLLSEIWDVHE
How it was run: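 Transient transfection HepG2 (multiplexed RTUs, GAL4-UAS); NR-Gal4 chimera; 24 h exposure; RNA → RT-PCR → 6-FAM primer extension → HpaI → CE; increase vs DMSO.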

[14] = molecular target: Hepatocyte nuclear factor 4-alpha (Homo sapiens) (UniProt P41235); assay: ATG_HNF4a_TRANS: Attagene TRANS-FACTORIAL HepG2 Assay for human Hepatocyte Nuclear Factor 4 alpha (HNF4a) (AID 2282982); conditions: HepG2 HNF4a transactivation reporter, mRNA readout
Chain of Hepatocyte nuclear factor 4-alpha (Homo sapiens) (P41235 whole entry, looked up, the tested form may be a part): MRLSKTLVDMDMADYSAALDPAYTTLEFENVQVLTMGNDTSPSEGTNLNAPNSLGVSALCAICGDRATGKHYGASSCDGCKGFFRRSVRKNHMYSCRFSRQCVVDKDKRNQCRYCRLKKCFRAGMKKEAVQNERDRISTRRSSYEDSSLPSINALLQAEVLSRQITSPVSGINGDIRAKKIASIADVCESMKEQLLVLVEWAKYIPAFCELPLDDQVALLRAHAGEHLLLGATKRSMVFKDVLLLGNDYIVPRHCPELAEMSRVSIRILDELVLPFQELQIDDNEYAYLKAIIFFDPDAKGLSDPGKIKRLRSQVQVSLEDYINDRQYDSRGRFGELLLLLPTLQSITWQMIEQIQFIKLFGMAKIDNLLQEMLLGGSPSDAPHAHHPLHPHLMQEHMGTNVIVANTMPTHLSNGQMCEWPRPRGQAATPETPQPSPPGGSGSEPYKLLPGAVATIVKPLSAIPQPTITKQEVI
How it was run: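 Readout is fluorescent reporter-transcript fragments resolved by capillary electrophoresis after RT-PCR from HepG2 cells dosed for 24 h. Cells carried transfected GAL4-UAS reporter constructs measuring exogenous NR-GAL4 chimera activity; DMSO served as baseline.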

[15] = ATG_M_06_TRANS: Attagene TRANS-FACTORIAL HepG2 Assay for M06 Transcription Factor (Internal Marker) (AID 2282983); conditions: HepG2 Attagene TRANS M06 internal marker reporter
How it was run: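 Measured by capillary electrophoresis of fluorescently labelled RT-PCR products, this endpoint reflects reporter mRNA in HepG2 cells harbouring exogenous NR-GAL4 reporter constructs after 24 h exposure, with DMSO as baseline.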

[16] = ATG_M_32_TRANS: Attagene TRANS-FACTORIAL HepG2 Assay for M32 Transcription Factor (Internal Marker) (AID 2282984); conditions: HepG2 Attagene TRANS M32 internal marker reporter
How it was run: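 Measures reporter mRNA induction in human HepG2 liver cells after 24 h chemical treatment. Transcripts from transiently transfected GAL4-UAS reporter units are amplified, fluorescently labelled and sized by capillary electrophoresis; gain of signal relative to DMSO.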

[17] = ATG_M_19_TRANS: Attagene TRANS-FACTORIAL HepG2 Assay for M19 Transcription Factor (Internal Marker) (AID 2282974); conditions: HepG2 Attagene TRANS-FACTORIAL M19 internal marker reporter
How it was run: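 Using RT-PCR and capillary electrophoresis, reporter mRNA from transiently transfected human HepG2 cells was quantified following 24 h exposure; activity was fitted in the positive direction against DMSO.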

[18] = ATG_GAL4_TRANS: Attagene TRANS-FACTORIAL HepG2 Assay for GAL4 (Internal Marker) (AID 2282976); conditions: HepG2 Attagene TRANS GAL4 internal marker reporter
How it was run: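 Fluorescence from capillary electrophoresis of labelled RT-PCR products quantifies reporter mRNA induction after 24 h dosing of HepG2 cells carrying transfected GAL4-UAS reporter transcription units. Vehicle DMSO serves as baseline.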

Measured: AC50

Cc1cc(C)nc(Nc2ccccc2)n1
active: [4] 14.9 µM
inactive: [1] | [2] | [3] | [5] | [6] | [7] | [8] | [9] | [10] | [11] | [12] | [13] | [14] | [15] | [16]

COP(=S)(OC)SCn1nnc2ccccc2c1=O
active: [4] 10.3 µM | [6] 45.4 µM | [8] 18.7 µM
inactive: [1] | [2] | [3] | [17] | [9] | [18] | [10] | [13] | [15] | [16]

CC1(C)CCC(=Cc2ccc(Cl)cc2)C1(O)Cn1cncn1 (configuration not stated)
inactive: [1] | [2] | [3] | [5] | [6] | [8] | [17] | [18] | [11] | [13] | [15] | [16]
active: [4] 8.04 µM

CCOc1nc(C(Cl)(Cl)Cl)ns1
inactive: [1] | [2] | [3] | [4] | [5] | [6] | [7] | [8] | [17] | [10] | [13]

CCCCC(C#N)(Cn1cncn1)c1ccc(Cl)cc1 (configuration not stated)
inactive: [1] | [2] | [3] | [5] | [6] | [7] | [8] | [9] | [10] | [11] | [13] | [14] | [15] | [16]

CC(C)N1C(=O)c2ccccc2NS1(=O)=O
inactive: [1] | [2] | [3] | [6] | [7] | [8] | [9] | [10] | [11] | [15] | [16]
active: [4] 14.9 µM | [13] 50 µM

CCOc1cc(C(C)(C)C)ccc1C1COC(c2c(F)cccc2F)=N1 (configuration not stated)
active: [4] 1.36 µM
inactive: [1] | [2] | [3] | [5] | [6] | [7] | [8] | [17] | [10] | [14] | [16]

O=C(Nc1ccccc1-c1ccc(Cl)cc1)c1cccnc1Cl
active: [4] 13.7 µM
inactive: [1] | [2] | [3] | [5] | [6] | [7] | [8] | [9] | [10] | [11] | [13] | [14] | [15] | [16]
